Test results reported in PubChem BioAssay AID1347076 (National Center for Advancing Translational Sciences (NCATS), 2019).
Out of some 400,000 compounds screened, about 13,000 (3.2%) were called active. About 18% were inconclusive and are not listed. This is one part of a sample in which actives are shown more often than they occur. A number with no mark means an inactive call. The call rests on the fitted dose curve; in most records, active means well fitted cell-killing curve with a large enough effect; inconclusive means small, poorly fitted or top-dose-only effect, or effect the other way; inactive means flat fitted curve, though single readings scatter.

experiment: qHTS assay for MDR1-selective chemotherapeutics: Primary screen using the drug-selected MDR subline cells KB-V1; conditions: KB-V1 MDR cells viability, CellTiter-Glo, 72 h; series mostly up to 46.1 µM; activity change, negative = cytotoxicity: at the top concentration; further: nearly all actives have a fitted effect of over 60% in size
In short: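 Compound-treated KB-V1 multidrug-resistant cells, 72 h, 37 degrees C; viability by CellTiter-Glo. Fitted qHTS curves give the values.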
On the % scale 0 is the no-effect control and ±100 the full control effect; potency means the concentration at half of the fitted maximal effect.

Going from CCCSc1nc2sc3c(c2c(=O)n1-c1cccc(Br)c1)CC(C)(C)OC3 to CCC1(C)Cc2c(sc3nc4n(c(=O)c23)CCCS4)CO1 (stereo not drawn), the “activity change, negative = cytotoxicity” value rises from -22.2% to 0%.

Compared with Cc1ccc(N2CC(c3nnc(Cc4ccccc4Cl)o3)CC2=O)cc1 (stereo not drawn), Cc1ccc(S(=O)(=O)N2CC3C(=O)C[C@@H](c4ccccc4Cl)N(S(=O)(=O)c4ccc(C)cc4)C3CC2c2ccccc2)cc1 (stereo partly drawn) is lower in “activity change, negative = cytotoxicity” value: 2.41% for the first, -27.9% for the second.

First: CC(C)(C)OC(=O)N1CCC(c2c(C(=O)N3CCN(c4cccc(Cl)c4)CC3)cnn2-c2cccc(Cl)c2)CC1
Second: Cc1cccc(N2CCN(C(=O)c3cnc(N4CCCC4)nc3C)CC2)c1C
The “activity change, negative = cytotoxicity” value of the first is lower: -27.3% for the first, 19.2% for the second.

Going from O=C(COc1cccnc1[N+](=O)[O-])Nc1ccc(Cl)cc1F to Cc1ccc(OCC(=O)NC(C)c2ccccc2)c([N+](=O)[O-])n1 (stereo not drawn), the “activity change, negative = cytotoxicity” value falls from 4.4% to -8.09%.

Going from COc1ccc(C(C)(C)C)cc1NC(=O)CN(C)C1=NS(=O)(=O)c2ccccc21 to CN(CC(=O)Nc1ccccc1F)S(=O)(=O)c1ccc2c(c1)c(=O)n(C)c(=O)n2C, the “activity change, negative = cytotoxicity” value rises from -22.1% to -0.676%.

First: CC1(C(=O)NCc2ccc3c(c2)OCO3)CCN1C(=O)Cc1cccs1 (stereo not drawn)
Second: Cc1nc2c(OCC(=O)C(C)(C)C)cccn2c1N(C)Cc1cccs1
The “activity change, negative = cytotoxicity” value of the first is higher: 2.58% for the first, -14.1% for the second.

First: C[C@H](NC(=O)CC[C@H]1O[C@@H](n2ccc(=O)[nH]c2=O)[C@H](O)[C@@H]1O)c1cccc2ccccc12
Second: COc1ccc(C(=O)Nc2cc(C)ccc2NC(=O)COc2ccccc2)cc1
The “activity change, negative = cytotoxicity” value of the first is higher: 14.5% for the first, -2.79% for the second.

Compared with CC(=O)NC(=S)NNC(=O)c1ccc(Br)cc1, O=C(NNC(=O)c1ccc(-c2ccccc2)cc1)Nc1ccccc1 is lower in “activity change, negative = cytotoxicity” value: -2.46% for the first, -17% for the second.

Going from CNC(=S)NNC(=O)c1sccc1OCc1ccccc1 to Cc1ccc(OCC(=O)NNC(=S)NCc2ccccc2)cc1, the “activity change, negative = cytotoxicity” value rises from -21.8% to 2.82%.

Going from COC(=O)C1(C(=O)OC)C/C=C\CN(S(=O)(=O)c2ccccc2[N+](=O)[O-])CCC1 to COc1ccc(C(=O)OC(C)C(=O)NC2CCCC2)cc1S(=O)(=O)N1CCOCC1 (stereo not drawn), the “activity change, negative = cytotoxicity” value rises from 3.37% to 4.6%.

Compared with COc1ccc(Cn2c(C)c(C)c(C#N)c2NC(=O)Nc2ccc(F)cc2)cc1, CCOc1ccc(NC(=O)c2cc3c(=O)n(Cc4cccs4)ccc3nc2C)cc1 is lower in “activity change, negative = cytotoxicity” value: 18% for the first, -7.46% for the second.

Going from COc1ccc(NS(=O)(=O)c2cc(NC(=O)c3ccc(S(=O)(=O)N(C)C)cc3)ccc2N2CCOCC2)cc1 to Cc1ccc(CC(=O)Nc2ccc(S(=O)(=O)N3CCOCC3)cc2)cc1C, the “activity change, negative = cytotoxicity” value falls from 7.71% to -19.5%.

Going from Cc1nc(SCC(=O)N2CC(=O)Nc3ccccc32)c2c(C)c(C)sc2n1 to Cc1sc2nc(-c3ccccc3F)oc(=O)c2c1C, the “activity change, negative = cytotoxicity” value rises from -23.9% to 23.8%.

Compared with O=C(CSc1nnc(-c2cccs2)n1Cc1ccccc1)N1CCc2ccccc2C1, Cc1ccccc1-c1nc(NC(C)C)nc2cc(-c3ccccc3)sc12 is higher in “activity change, negative = cytotoxicity” value: 0% for the first, 3.17% for the second.

Going from COc1ccc(OC)c(C(=O)NC2CCCc3c2cnn3-c2cc(C)cc(C)c2)c1 (stereo not drawn) to COCCn1c(SCC(=O)Nc2cc(OC)ccc2OC)nc2c(c1=O)SC(C)C2 (stereo not drawn), the “activity change, negative = cytotoxicity” value falls from 1.4% to -7.8%.

Compared with CCOC(=O)N1CCc2c(sc3c2C(=O)NC(c2ccccc2F)N3)C1 (stereo not drawn), C/C(=C\c1ccccc1)C1NC(=O)c2c(sc3c2CCCC3)N1 (stereo not drawn) is higher in “activity change, negative = cytotoxicity” value: -0.0929% for the first, 0% for the second.

Compared with COc1ccc(NC(=O)CCCN2C(=O)CCn3nc(-c4cn(C)c5ccccc45)cc32)cc1OC, COc1ccc(CC(=O)Nc2ccc3c(c2)CCC3)cc1S(=O)(=O)N1CCOCC1 is lower in “activity change, negative = cytotoxicity” value: 11.5% for the first, 0% for the second.

Compared with O=C(COC(=O)c1ccccc1OCCOc1ccccc1)Nc1cccc(Br)c1, O=C(COC(=O)c1ccccc1)Nc1cccc(S(=O)(=O)N2CCOCC2)c1 is lower in “activity change, negative = cytotoxicity” value: 0% for the first, -1.3% for the second.

First: COCCNC(=O)C1CCCN(Cc2ccccc2Cl)CC1 (stereo not drawn)
Second: O=C(C1CCC1)N1CCN(c2ccccc2)CC1
The “activity change, negative = cytotoxicity” value of the first is higher: 6.18% for the first, 3.49% for the second.

First: COC(=O)CCCCC1=CCC2C(=O)C=C(O)C2C1 (stereo not drawn)
Second: O=C(COC(=O)CCc1ccc(S(=O)(=O)N2CCOCC2)cc1)Nc1cccc(Cl)c1
The “activity change, negative = cytotoxicity” value of the first is lower: 3.11% for the first, 4.26% for the second.

Going from C=CCNc1scc(-c2ccccc2)[n+]1CC=C to O=C(NNC(=O)c1cc2c(s1)CCCC2)c1ccccc1, the “activity change, negative = cytotoxicity” value rises from 8.94% to 14.5%.

Compared with Cc1ccc(S(=O)(=O)N2C[C@H]3C(=O)C[C@@H](c4cccc5ccccc45)N(S(=O)(=O)c4ccc(C)cc4)[C@H]3C[C@H]2c2ccc(Cl)cc2)cc1, O=C1CCc2cc(S(=O)(=O)Nc3cccc(Oc4ccccc4)c3)ccc2N1 is lower in “activity change, negative = cytotoxicity” value: 7.7% for the first, 0% for the second.

First: O=[N+]([O-])c1ccc(/C=C/c2ccc3cccnc3c2)cc1
Second: O=C(CSc1ccccc1)Nc1cccc(S(=O)(=O)N2CCOCC2)c1
The “activity change, negative = cytotoxicity” value of the first is lower: -13.4% for the first, 2.32% for the second.

First: COc1cc(C(=O)N2CCOC23CCN(Cc2ccccc2)CC3)cc(OC)c1OC
Second: COc1ccc(C(=O)N(C)Cc2ccc(OC)c(OC)c2OC)cc1S(=O)(=O)N1CCOCC1
The “activity change, negative = cytotoxicity” value of the first is lower: -15.3% for the first, -7.85% for the second.

Going from CCc1nc2ccc(C(=O)N3CCN(c4cc(Cl)ccc4C)CC3)cc2nc1CC to CCn1c(SCC(=O)Nc2ccccc2F)nc2c(c1=O)SC(C)C2 (stereo not drawn), the “activity change, negative = cytotoxicity” value falls from 0% to -3.18%.

Going from COC(=O)c1ccc(C(=O)OC)c(NC(=S)N2CCCCC2)c1 to CN(CC(=O)Nc1ccc(F)cc1)CC(=O)Nc1ccc(Cl)c(S(=O)(=O)N2CCOCC2)c1, the “activity change, negative = cytotoxicity” value rises from -24.1% to 16.4%.

In the case of COc1ccc2c(c1)CCCO[C@]21O[C@H](CCO)C[C@H](O)[C@H]1O, the “activity change, negative = cytotoxicity” value is reported as -6.9%.

For CCCSc1nc(NCc2ccco2)c2c3c(sc2n1)COC(C)(CC)C3 (stereo not drawn), the Potency was 16.4 µM (active).
In the case of Cc1ccc(OCC(=O)Nc2ccccc2Sc2ccc(Cl)cc2)c([N+](=O)[O-])n1, the Potency is reported as 9.2 µM (active).
With CNC(=S)NNC(=O)c1ccc(N(C)C)cc1 the Potency was 11.6 µM (active).
For COc1ccc(NC(=O)c2sc(=O)n(Cc3ccc(S(=O)(=O)N(C)C)cc3)c2C)cc1, the Potency was 9.2 µM (active).
In the case of Cc1nc(SCC(=O)N2CCc3ccccc3C2)c2c(C)c(C)sc2n1, the Potency is reported as 18.4 µM (active).
For O=C1NC(c2ccncc2)Nc2sc3c(c21)CCCC3 (stereo not drawn), the Potency was 20.6 µM (active).
For Cc1cccc(NC(=O)c2ccc(OCC(=O)NCc3ccccc3)cc2)c1C, the Potency was 14.6 µM (active).
With C=CC[n+]1c(-c2ccc(C)cc2)csc1NNC(=O)Nc1ccccc1 the Potency was 14.6 µM (active).
With O=C(c1cc2c(s1)CCC2)N1CCN(c2ccccc2)CC1 the Potency was 20.6 µM (active).
For COC(=O)c1ccc(C(=O)OC)c(NC(=S)N2CCN(c3cc(Cl)ccc3C)CC2)c1, the Potency was 20.6 µM (active).
In the case of CCn1c(SCC(=O)Nc2ccc3c(c2)OCCO3)nc2c(c1=O)SC(C)C2 (stereo not drawn), the Potency is reported as 4.11 µM (active).
With O=C(CN1CCc2ccccc2C1)Nc1cccc(S(=O)(=O)N2CCOCC2)c1 the Potency was 18.4 µM (active).
In the case of COc1ccc(CCC(=O)Nc2ccc(Cl)c(S(=O)(=O)N3CCOCC3)c2)cc1OC, the Potency is reported as 16.4 µM (active).
With O=C(CCc1ccc(S(=O)(=O)N2CCOCC2)cc1)Nc1ccc2ccccc2c1 the Potency was 16.4 µM (active).
With COc1ccc(CC(=O)NC(C)c2ccc(Cl)c(Cl)c2)cc1S(=O)(=O)N1CCOCC1 (stereo not drawn) the Potency was 23.1 µM (active).
